Molecules are shown by their SMILES. The source made the active and inactive calls. Rule for the calls: active = hit-call score of the fitted dose curve at least 0.9, where 1 is the maximum; inactive = score below 0.9.

Transcriptional activator Myb (Homo sapiens), sequence (P10242 whole entry, looked up): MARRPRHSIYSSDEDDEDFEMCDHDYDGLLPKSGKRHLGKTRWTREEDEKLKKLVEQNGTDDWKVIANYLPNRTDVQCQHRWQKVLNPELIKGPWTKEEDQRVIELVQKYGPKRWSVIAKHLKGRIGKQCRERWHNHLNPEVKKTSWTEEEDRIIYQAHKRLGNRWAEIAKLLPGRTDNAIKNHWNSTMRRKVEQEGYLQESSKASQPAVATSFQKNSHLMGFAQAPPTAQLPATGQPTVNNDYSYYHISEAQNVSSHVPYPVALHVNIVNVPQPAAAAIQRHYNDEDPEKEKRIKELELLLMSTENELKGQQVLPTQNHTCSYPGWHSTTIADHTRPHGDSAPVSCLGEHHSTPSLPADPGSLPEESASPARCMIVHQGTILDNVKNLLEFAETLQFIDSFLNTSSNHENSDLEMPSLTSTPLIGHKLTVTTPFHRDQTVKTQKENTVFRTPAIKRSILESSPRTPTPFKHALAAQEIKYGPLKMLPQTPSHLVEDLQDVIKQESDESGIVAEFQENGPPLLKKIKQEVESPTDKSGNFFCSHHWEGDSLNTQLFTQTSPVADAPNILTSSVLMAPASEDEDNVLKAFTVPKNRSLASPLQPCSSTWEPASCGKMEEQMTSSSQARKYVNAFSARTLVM

This assay concerns the target Transcriptional activator Myb (Homo sapiens) (UniProt P10242). Briefly: ATG_Myb_CIS: Attagene CIS-FACTORIAL HepG2 Assay for human Myeloblastosis (Myb) Proto-Oncogene Transcription Factor (AID 2282986). Particulars: HepG2 Attagene CIS-FACTORIAL Myb reporter transcription; actives raise or lower the signal. On the procedure: ATG_CIS is a cell-based, multiplexed-readout assay that uses HepG2, a human liver cell line, with measurements taken at 24 hours after chemical dosing in a 24-well plate.ATG_Myb_CIS is one of 52 assay component(s) measured or calculated from the ATG_CIS assay. It is designed to make measurements of mRNA induction, a form of inducible reporter, as detected with fluorescence intensity signals by Reverse transcription polymerase chain reaction (RT-PCR) and Capillary electrophoresis technology.Data from the assay component ATG_Myb_CIS was analyzed into 1 assay endpoint. This assay endpoint, ATG_Myb_CIS, was analyzed with bidirectional fitting relative to DMSO as the negative control and baseline of activity. Using a type of inducible reporter, measures of mRNA for gain or loss-of-signal activity can be used to understand the reporter gene at the transcription factor-level as they relate to the gene MYB. Furthermore, this assay endpoint can be referred to as a primary readout, because this assay has produced multiple assay endpoints where this one serves a reporter gene function. To generalize the intended target to other relatable targets, this assay endpoint is annotated to the dna binding intended target family, where the subfamily is MYB proteins.
Human liver HepG2 cells are transiently transfected with multiple reporter transcription units (MRTUs) in 6-well plates using FuGene 6 reagent (Roche; 3 ml FuGene/1 mg DNA). The MRTU constructs are regulated by a cis-regulating element (promoter). […] A major difference between the CIS and TRANS system is that in CIS activities of endogenous TFs are measured, whereas the TRANS assay evaluates changes in activities of exogenous, chimeric NR-Gal4 proteins. […] At the end of 24 hour incubation, total RNA was isolated using TriZol reagent (Invitrogen). The isolated RNA is then reverse-transcribed using oligo(dT) primer and Mo-MLV reverse transcriptase (Invitrogen) with DNAse I (Ambion) treatment for 30 min. The one-tenth of the produced cDNA was amplified by PCR using Taq DNA polymerase (Invitrogen) and two reporter sequence-specific primers. The PCR products were fluorescently labeled by primer extension with 6-arboxyfluorescein (6-FAM) 5'-labeled reporter sequence-specific primer (2 min at 95 C, 20 s at 68 C and 10 min at 72 C) and these products were digested with 5U of HpaI (New England Biolabs) for 2h at 37 C. The fragments were purified using Qiaquick PCR columns (Qiagen), analyzed on an ABI 3130xL genetic analyzer (Applied Biosystems) with peak positions identified by using a set of X-rhodamine (ROX)-labeled MapMarker1000 molecular weight standards (BioVentures). The raw capillary electrophoresis data was processed using Attagraph software (Attagene).
With `c1ccc(Nc2ccccc2)cc1`, the compound was called inactive.
The same measure for `S=C(S)NCCNC(=S)S.[Mn+2].[S-]C([S-])=NCCN=C([S-])[S-].[Zn+2]`: “inactive”; for `C=CCOC(Cn1ccnc1)c1ccc(Cl)cc1Cl` (stereo not given): “inactive”; for `O=C(O)c1ccccc1`: “inactive”.
With `CCCN(CCC)C(=O)SCC` the entry was “inactive”.
The same measure for `CC(C)CCCCCCc1ccc(O)cc1`: “inactive”; for `COCCO`: “inactive”; for `CCOC(=O)COc1cc(-n2ncc(C(F)(F)F)c(C)c2=O)c(F)cc1Cl`: “inactive”.
For the compound `CC1(C)C(C=C(Cl)Cl)C1C(=O)OCc1cccc(Oc2ccccc2)c1` (stereo not given), the result was inactive.
With `CCCOC(=O)NCCCN(C)C` the entry was “inactive”.
The same measure for `S=C([S-])NCCNC(=S)[S-].[Mn+2]`: “inactive”.
The same measure for `CCC(C)OC(=O)N1CCCCC1CCO` (stereo not given): “inactive”; for `CCC(O)=C1C(=O)CC(C(=O)O)CC1=O` (stereo not given): “inactive”; for `COC(=O)c1ccccc1S(=O)(=O)NC(=O)Nc1nc(OC(F)F)cc(OC(F)F)n1`: “inactive”.
For the compound `C[C@]12CC[C@@H]3c4ccc(O)cc4C[C@@H](CCCCCCCCCS(=O)CCCC(F)(F)C(F)(F)F)[C@H]3[C@@H]1CC[C@@H]2O` (stereo not given in full), the outcome was inactive.
The same measure for `CCCCOC(=O)[C@@H](C)Oc1ccc(Oc2ccc(C(F)(F)F)cn2)cc1`: “inactive”; for `CC(=O)[C@H]1CC[C@H]2[C@@H]3CCC4=CC(=O)CC[C@]4(C)[C@H]3CC[C@]12C`: “inactive”; for `Cc1nn(C)c(Oc2ccccc2)c1C=NOCc1ccc(C(=O)OC(C)(C)C)cc1`: “inactive”.
With `CCCCC(CC)CN1C(=O)C2C3C=CC(C3)C2C1=O` (stereo not given) the entry was “inactive”; with `CCCCOCCOCCOCc1cc2c(cc1CCC)OCO2`, “inactive”; with `Oc1ccc(C(c2ccc(O)cc2)C(Cl)(Cl)Cl)cc1`, “inactive”.
With `N#CSCSc1nc2ccccc2s1` the entry was “inactive”.
As for `COc1nc(C)nc(NC(=O)NS(=O)(=O)c2ccccc2OCCCl)n1`, the compound was called inactive.
With `COC(=O)c1cccc(C)c1S(=O)(=O)NC(=O)Nc1nc(OCC(F)(F)F)nc(N(C)C)n1` the entry was “inactive”; with `COC(=O)c1ccc(CNS(C)(=O)=O)cc1S(=O)(=O)NC(=O)Nc1nc(OC)cc(OC)n1`, “inactive”; with `CCCCCOC(=O)COc1cc(N2C(=O)C3=C(CCCC3)C2=O)c(F)cc1Cl`, “inactive”.
On to `O=C(c1ccccc1)C1CCCCC1`, for which the call was inactive.
With `COC(=O)CSc1cc(N=c2sc(=O)n3n2CCCC3)c(F)cc1Cl` the entry was “inactive”; with `CSC(=O)c1cccc2nnsc12`, “inactive”.
On to `COC(=O)c1c(Cl)nn(C)c1S(=O)(=O)NC(=O)Nc1nc(OC)cc(OC)n1`, for which the compound was classed as inactive.
The same measure for `CCCN(CCC)c1c([N+](=O)[O-])cc(C(F)(F)F)c(N)c1[N+](=O)[O-]`: “inactive”.
Regarding `c1ccc2[nH]c(-c3cscn3)nc2c1`, the compound was classed as inactive.
As to `CCCCOC(=O)C(C)Oc1ccc(Oc2ccc(C(F)(F)F)cn2)cc1` (stereo not given), the compound was classed as inactive.
The same measure for `N[C@@H](Cc1cc(I)c(Oc2ccc(O)c(I)c2)c(I)c1)C(=O)O`: “inactive”; for `CN(C)C(=O)Nc1ccc(Cl)c(Cl)c1`: “inactive”; for `CCCOC(=O)c1ccc(C(=O)OCCC)nc1`: “inactive”.
With `O=C(O)C1(C(=O)Nc2ccc(Cl)cc2Cl)CC1` the entry was “inactive”; with `OB(O)O`, “inactive”.
The same measure for `O=C(c1ccc(O)cc1O)c1ccc(O)cc1O`: “inactive”; for `C#CCOC(=O)[C@@H](C)Oc1ccc(Oc2ncc(Cl)cc2F)cc1`: “inactive”.

Source of the values: PubChem BioAssay (EPA / NIEHS).
